Compound activity as filed in PubChem BioAssay.
CYP2C19 activ: human CYP2C19 activators, primary screen, biochemical, luminescence | Cytochrome P450 2C19 (Homo sapiens), P33261 | 96,000 tested, under 10 active | recombinant CYP2C19, luciferin-H EGE luminescence; active compounds read high; 0 = fully inhibited enzyme, 1 = untreated enzyme | activation factor at 5 µM;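 active = activation factor of at least 2 at 5 µM in the primary screen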
PostGolgi ctrl: growth inhibition of yeast control strain, primary screen, counter-screen for post-Golgi transport modulator project; efflux-deficient yeast background strain, growth absorbance A615, 16 h; inhibition, % at 10 µM; actives 5% (n = 98,000); AID 738, 2007
CYP2C9 activ: human CYP2C9 activators, primary screen, biochemical, luminescence; AID 1024, 2008; activation factor at 5 µM; actives 1.4% (n = 96,000); recombinant CYP2C9, luciferin-H conversion; active compounds read high; factor 1 = untreated enzyme, 0 = blocked; Cytochrome P450 2C9 (Homo sapiens), P11712;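 active = activation factor of 2 or more for CYP2C9 at a 5 µM dose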
Target sequence (P11712 whole entry, looked up): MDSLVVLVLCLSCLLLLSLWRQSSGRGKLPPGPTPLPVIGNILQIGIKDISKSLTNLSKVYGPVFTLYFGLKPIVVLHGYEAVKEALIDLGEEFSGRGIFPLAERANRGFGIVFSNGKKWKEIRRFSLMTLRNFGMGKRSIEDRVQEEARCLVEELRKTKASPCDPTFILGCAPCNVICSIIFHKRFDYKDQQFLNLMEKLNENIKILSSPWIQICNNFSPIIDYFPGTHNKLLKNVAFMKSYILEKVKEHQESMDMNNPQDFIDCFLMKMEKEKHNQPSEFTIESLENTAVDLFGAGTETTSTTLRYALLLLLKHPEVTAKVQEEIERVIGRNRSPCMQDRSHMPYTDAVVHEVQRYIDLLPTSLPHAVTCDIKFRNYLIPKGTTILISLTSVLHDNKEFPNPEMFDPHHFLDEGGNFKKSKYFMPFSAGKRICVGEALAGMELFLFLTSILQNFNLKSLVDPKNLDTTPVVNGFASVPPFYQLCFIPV
CYP2C9 inhib: blockers of cytochrome P450 2C9 activity – biochemical, luminescence, ADME assay, primary screen. P11712. CYP2C9 Supersomes, luciferin-H conversion. inhibition, % at 5 µM. actives 20% (n = 96,000);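 active = blocking of liver enzyme CYP2C9 beyond about 50% at 5 µM, limit read from the data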
CYP2C19 inh: blockers of cytochrome P450 2C19 activity – biochemical, luminescence, ADME assay, primary screen; P33261; CYP2C19 Supersomes, luciferin-H EGE luminescence, 30 min; inhibition, % at 5 µM; actives 21% (n = 96,000); AID 778, 2007;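 active = CYP2C19 inhibition above a set limit at 5 µM in the primary screen, cut at about 50% in these data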
PostGolgi yeast: phenotypic screen on post-Golgi transport, primary screen. post-Golgi transport phenotypic cell assay. inhibition, % at 10 µM. actives 0.9% (n = 98,000). AID 739, 2007;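 note: yeast cells grown in 1536-well plates; yeast grown about 18 h at 30C before absorbance read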
Numbers stand for hits; - = inactive; . = not tested or not shown. A selection: hits, their analogues and other compounds. The true share with any hit is near 32%. Cut-off read from the data, not from the text of the source, unless noted: active = inhibition above about 30%; inactive = the rest.

SMILES	CYP2C19 activ	PostGolgi ctrl	CYP2C9 activ	CYP2C9 inhib	CYP2C19 inh	PostGolgi yeast
O=C(CN1CCN(C(=O)c2ccccc2F)CC1)Nc1ccc(Br)cc1	-	-	2.7	-	-	-
O=C1COc2ccc(C(=O)CSc3nnc(-c4cccs4)n3Cc3ccccc3)cc2N1	-	-	-	62.6	51.7	-
O=C(NC1CC1)c1ccc2c(c1)ncn2C1CCCC1	-	-	-	-	-	-
CCn1c(=N)c(C(=O)OC)cc2c(=O)n3ccccc3nc21	-	.	-	-	62.9	.
CCCCn1c(CN(C)Cc2ccccc2)nc2c1c(=O)n(C)c(=O)n2C	-	-	-	98.1	55.1	-
Cc1nnc(SCC(=O)Nc2nsc(-c3ccc(C(C)(C)C)cc3)n2)s1	-	62	-	-	-	-
O=C(COC(=O)c1cccc(S(=O)(=O)N2CCOCC2)c1)Nc1ccc2c(c1)OCO2	-	-	-	61	70	-
COc1ccc(S(=O)(=O)N/N=C(/C)c2ccc(Cl)cc2)cc1	-	-	-	78.6	83.9	-
CCN(CC)S(=O)(=O)c1cccc(-c2nnc(SCCCC(=O)c3ccccc3)o2)c1	-	-	-	64	76	-
COC(=O)CSc1nnc(-c2ccc(S(=O)(=O)NCc3cccs3)cc2)o1	-	-	-	-	-	-
Cc1cc(NC(=O)c2cc(-c3ccc4c(c3)OCO4)on2)n(-c2ccccc2)n1	-	-	-	-	-	-
COc1ccc(C2CC(=O)c3cnc(NC(=O)c4ccccc4OC)nc3C2)c(OC)c1 (centres undefined)	.	-	.	.	.	-
CN1CCN(C(=O)c2ccc(C(C)(C)C)cc2)CC1	-	-	-	-	-	-
O=C(Nc1nc(=S)ss1)c1ccc(Cl)cc1Cl	-	-	-	94	-	-
Cc1cc(NC(=O)CN2CC3CC(C2)c2cccc(=O)n2C3)nc2c1c(=O)oc1ccccc12 (centres undefined)	-	.	-	-	-	.
COc1cc(-c2csc(C)n2)ccc1O	-	-	-	-	-	-
Cc1ccc(-c2nnc(SCc3ccc(C#N)cc3)n2Cc2ccco2)cc1	-	-	-	-	-	-
c1csc(-c2nn[nH]n2)c1	-	-	-	-	95	-
COc1ccc(C(=O)c2ccccc2)cc1Br	-	-	2.2	-	-	-
COc1ccccc1NC(=O)Cn1cnc2c(cnn2-c2ccc(C)c(C)c2)c1=O	-	-	-	-	-	-
Cc1c(C(=O)NCc2ccccc2Cl)oc2c1C(=O)CCC2	-	-	-	-	-	-
CCOC(=O)N1CCN(C(=O)COc2ccc(Br)cc2Cl)CC1	-	-	-	-	86.1	-
CCOC(=O)CN1C(=O)NC(C)(c2ccc(OC(F)F)cc2)C1=O (centres undefined)	-	-	-	-	64.0	-
Cc1ccc(-c2nnn(CC(=O)Nc3ccc(S(=O)(=O)N4CCC(C)CC4)cc3)n2)cc1	-	-	-	-	-	-
CCCCn1c(SCC(=O)Nc2ccc3c(c2)OCO3)nc2c1c(=O)n(C)c(=O)n2C	-	-	-	-	-	-
SMILES	CYP2C19 activ	PostGolgi ctrl	CYP2C9 activ	CYP2C9 inhib	CYP2C19 inh	PostGolgi yeast
CCN1C(=O)c2cccc3c(NC(=O)c4ccc5c(c4)OCCO5)ccc1c23	-	-	-	-	-	-
COC(=O)c1cc(COC(=O)c2ccc(OC)c(S(=O)(=O)N3CCCC3)c2)oc1C	-	-	-	97	98	-
O=c1sc2ccccc2n1COc1ccc(Cl)cc1	-	-	-	94	100	-
COCCn1c(SCC(=O)Nc2cccc(S(N)(=O)=O)c2)nc2ccccc21	-	-	-	-	-	-
CSC1=NCCN1C(=O)c1c(-c2ccccc2Cl)noc1C	-	-	-	-	71.2	-
COCCCNC(=O)C(=O)NCCCOC(C)C	-	-	-	-	-	-
Cc1cc(C)n(-c2nc(SCCN(C)C)c3c4c(sc3n2)COC(C)(C)C4)n1	-	-	-	-	-	-
CN(C)S(=O)(=O)c1ccc(C(=O)Nc2ccccc2C(=O)O)cc1	.	-	.	.	.	-
Cn1cc(-c2nnnn2-c2ccccc2)c(=O)c2ccccc21	-	-	-	-	-	-
